Records with an inconclusive call do not appear. Some compounds were tested as several samples or in several runs, with calls that do not always agree. Calls of active or inactive are those of the source. The calls were made as follows, unless noted: active = hit-call score of the fitted dose curve at least 0.9, where 1 is the maximum; inactive = score below 0.9.
Legend:
[1] = molecular target: Estrogen-related receptor gamma (Homo sapiens) (UniProt P62508); assay: ATG_ERRg_TRANS: Attagene TRANS-FACTORIAL HepG2 Assay for human Estrogen-Related Receptor gamma (ERRg) (AID 2282977; active = hit-call score of the fitted dose curve at least 0.9, where 1 is the maximum;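 also: hits increase reporter signal over DMSO so potencies reflect activators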); conditions: HepG2 Attagene TRANS reporter, ERRg transactivation
Sequence of Estrogen-related receptor gamma (Homo sapiens) (P62508 whole entry, looked up, the tested form may be a part): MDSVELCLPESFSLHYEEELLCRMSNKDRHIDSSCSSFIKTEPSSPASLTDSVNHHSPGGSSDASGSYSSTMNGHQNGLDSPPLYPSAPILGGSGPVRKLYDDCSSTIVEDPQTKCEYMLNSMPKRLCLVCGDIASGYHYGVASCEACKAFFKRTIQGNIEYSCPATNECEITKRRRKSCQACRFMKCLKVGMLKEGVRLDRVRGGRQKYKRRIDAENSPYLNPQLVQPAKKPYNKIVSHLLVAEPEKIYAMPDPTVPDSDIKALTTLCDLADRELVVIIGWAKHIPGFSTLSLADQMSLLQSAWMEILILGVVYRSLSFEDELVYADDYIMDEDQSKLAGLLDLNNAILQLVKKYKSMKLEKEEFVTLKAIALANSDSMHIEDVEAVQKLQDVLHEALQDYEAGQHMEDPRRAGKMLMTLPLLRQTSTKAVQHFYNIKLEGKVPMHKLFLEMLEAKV
Summary of the method: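 Transient HepG2 transfectants, 24 h compound exposure, GAL4-UAS reporter mRNA by RT-PCR/6-FAM labelling/capillary electrophoresis; positive direction vs DMSO.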

[2] = molecular target: Glucocorticoid receptor (Homo sapiens) (UniProt P04150); assay: ATG_GR_TRANS: Attagene TRANS-FACTORIAL HepG2 Assay for human Glucocorticoid Receptor (GR) (AID 2282978; active = hit-call score of the fitted dose curve at least 0.9, where 1 is the maximum;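 also: activators score as hits since higher reporter transcript over DMSO is fitted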); conditions: HepG2 Attagene TRANS GR reporter, mRNA transcription
Sequence of Glucocorticoid receptor (Homo sapiens) (P04150 whole entry, looked up, the tested form may be a part): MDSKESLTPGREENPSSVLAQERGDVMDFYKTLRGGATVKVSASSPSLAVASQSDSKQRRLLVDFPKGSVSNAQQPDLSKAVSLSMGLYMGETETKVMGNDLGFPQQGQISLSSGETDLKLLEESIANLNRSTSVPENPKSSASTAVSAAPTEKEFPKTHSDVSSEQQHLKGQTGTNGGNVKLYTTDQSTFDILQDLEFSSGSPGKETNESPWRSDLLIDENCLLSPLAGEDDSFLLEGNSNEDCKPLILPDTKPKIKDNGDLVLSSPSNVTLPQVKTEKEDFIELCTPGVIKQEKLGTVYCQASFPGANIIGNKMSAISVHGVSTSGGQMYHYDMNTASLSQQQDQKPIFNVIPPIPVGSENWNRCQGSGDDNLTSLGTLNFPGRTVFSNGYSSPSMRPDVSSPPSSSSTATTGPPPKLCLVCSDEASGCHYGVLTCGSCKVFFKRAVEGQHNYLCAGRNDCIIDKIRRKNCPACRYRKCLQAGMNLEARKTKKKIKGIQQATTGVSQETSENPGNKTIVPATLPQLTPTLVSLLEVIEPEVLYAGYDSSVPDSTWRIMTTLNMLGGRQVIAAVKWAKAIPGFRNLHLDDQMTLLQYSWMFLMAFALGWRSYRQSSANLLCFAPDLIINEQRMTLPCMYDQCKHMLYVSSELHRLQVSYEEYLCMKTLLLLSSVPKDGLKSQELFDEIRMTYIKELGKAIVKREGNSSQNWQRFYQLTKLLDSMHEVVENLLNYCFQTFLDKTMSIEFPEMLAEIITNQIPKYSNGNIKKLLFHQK
Summary of the method: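 Exogenous NR-GAL4 fusion activity was assessed through induced GAL4-UAS reporter transcripts in transfected human HepG2 cells, quantified after 24 h by RT-PCR and fluorescent capillary electrophoresis with DMSO as baseline.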

[3] = molecular target: Bile acid receptor (Homo sapiens) (UniProt Q96RI1); assay: ATG_FXR_TRANS: Attagene TRANS-FACTORIAL HepG2 Assay for Farnesoid X Receptor (FXR) (AID 2282979; active = hit-call score of the fitted dose curve at least 0.9, where 1 is the maximum;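 also: hits raise reporter mRNA above DMSO so AC50 marks FXR activation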); conditions: HepG2 Attagene TRANS FXR-GAL4 reporter transcription
Sequence of Bile acid receptor (Homo sapiens) (Q96RI1 whole entry, looked up, the tested form may be a part): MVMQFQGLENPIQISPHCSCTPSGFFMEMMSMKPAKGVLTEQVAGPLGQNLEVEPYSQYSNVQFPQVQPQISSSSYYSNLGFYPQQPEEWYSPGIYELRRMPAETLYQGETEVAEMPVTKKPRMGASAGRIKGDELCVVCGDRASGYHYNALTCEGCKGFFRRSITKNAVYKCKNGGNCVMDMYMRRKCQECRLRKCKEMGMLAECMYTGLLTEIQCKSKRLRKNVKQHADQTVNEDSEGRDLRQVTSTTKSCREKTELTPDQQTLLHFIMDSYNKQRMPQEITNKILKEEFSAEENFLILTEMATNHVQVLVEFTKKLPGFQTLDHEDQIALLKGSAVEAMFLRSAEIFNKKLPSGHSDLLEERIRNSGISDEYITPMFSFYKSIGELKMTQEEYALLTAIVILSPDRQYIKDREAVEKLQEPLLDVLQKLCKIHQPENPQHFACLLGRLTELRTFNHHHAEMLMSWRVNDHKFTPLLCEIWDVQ
Summary of the method: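 Read-out: fluorescent reporter transcripts quantified by capillary electrophoresis after RT-PCR of total RNA. Source cells were HepG2 transiently carrying chimeric NR-GAL4 plus GAL4-UAS reporter units, dosed 24 h. Activity fitted upward relative to DMSO baseline.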

[4] = ATG_M_06_TRANS: Attagene TRANS-FACTORIAL HepG2 Assay for M06 Transcription Factor (Internal Marker) (AID 2282983; active = hit-call score of the fitted dose curve at least 0.9, where 1 is the maximum); conditions: HepG2 Attagene TRANS M06 internal marker reporter
Summary of the method: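 After a 24 h chemical treatment of transfected HepG2, RNA underwent DNase I treatment, reverse transcription and reporter-specific PCR; labelled, HpaI-digested products were sized by capillary electrophoresis. Signal increase relative to DMSO defined activity.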

[5] = ATG_M_32_TRANS: Attagene TRANS-FACTORIAL HepG2 Assay for M32 Transcription Factor (Internal Marker) (AID 2282984; active = hit-call score of the fitted dose curve at least 0.9, where 1 is the maximum;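 also: transcript level of a background control reporter unit measured by RT-PCR and capillary electrophoresis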); conditions: HepG2 Attagene TRANS M32 internal marker reporter
Summary of the method: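 HepG2 cells transiently transfected with multiple GAL4-UAS reporter transcription units, dosed for 24 hours; reporter mRNA quantified by RT-PCR, 6-FAM primer extension, HpaI digestion and capillary electrophoresis. Gain-of-signal fitted versus DMSO baseline; internal background-control marker.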

[6] = molecular target: Nuclear receptor subfamily 4 group A member 2 (Homo sapiens) (UniProt P43354); assay: ATG_NURR1_TRANS: Attagene TRANS-FACTORIAL HepG2 Assay for human Nuclear Receptor Related Protein 1 (NURR1) (AID 2282985; active = hit-call score of the fitted dose curve at least 0.9, where 1 is the maximum); conditions: HepG2 Attagene TRANS reporter, mRNA readout
Sequence of Nuclear receptor subfamily 4 group A member 2 (Homo sapiens) (P43354 whole entry, looked up, the tested form may be a part): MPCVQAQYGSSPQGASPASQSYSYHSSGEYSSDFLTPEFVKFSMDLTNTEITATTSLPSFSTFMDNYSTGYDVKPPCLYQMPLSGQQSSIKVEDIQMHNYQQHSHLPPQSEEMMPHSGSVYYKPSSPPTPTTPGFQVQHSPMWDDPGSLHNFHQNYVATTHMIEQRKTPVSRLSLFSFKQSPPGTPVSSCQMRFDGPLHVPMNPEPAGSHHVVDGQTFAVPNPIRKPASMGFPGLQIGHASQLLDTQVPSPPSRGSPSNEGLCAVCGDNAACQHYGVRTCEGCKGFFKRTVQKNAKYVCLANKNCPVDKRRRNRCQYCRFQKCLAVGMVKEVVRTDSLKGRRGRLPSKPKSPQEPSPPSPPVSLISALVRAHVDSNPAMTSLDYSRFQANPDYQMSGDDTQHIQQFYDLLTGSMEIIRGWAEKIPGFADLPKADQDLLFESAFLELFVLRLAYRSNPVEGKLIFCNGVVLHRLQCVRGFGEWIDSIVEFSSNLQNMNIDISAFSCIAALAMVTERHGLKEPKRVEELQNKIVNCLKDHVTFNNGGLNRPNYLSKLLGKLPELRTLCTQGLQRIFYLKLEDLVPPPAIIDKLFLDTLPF
Summary of the method: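 HepG2 cells transiently transfected with GAL4-UAS reporter units and chimeric NR-Gal4 constructs; chemical exposure 24 h. Reporter mRNA quantified by RT-PCR, fluorescent labelling and capillary electrophoresis; gain of signal fitted relative to DMSO baseline.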

[7] = molecular target: Transcriptional activator Myb (Homo sapiens) (UniProt P10242); assay: ATG_Myb_CIS: Attagene CIS-FACTORIAL HepG2 Assay for human Myeloblastosis (Myb) Proto-Oncogene Transcription Factor (AID 2282986); conditions: HepG2 Attagene CIS-FACTORIAL Myb reporter transcription; actives raise or lower the signal
Sequence of Transcriptional activator Myb (Homo sapiens) (P10242 whole entry, looked up): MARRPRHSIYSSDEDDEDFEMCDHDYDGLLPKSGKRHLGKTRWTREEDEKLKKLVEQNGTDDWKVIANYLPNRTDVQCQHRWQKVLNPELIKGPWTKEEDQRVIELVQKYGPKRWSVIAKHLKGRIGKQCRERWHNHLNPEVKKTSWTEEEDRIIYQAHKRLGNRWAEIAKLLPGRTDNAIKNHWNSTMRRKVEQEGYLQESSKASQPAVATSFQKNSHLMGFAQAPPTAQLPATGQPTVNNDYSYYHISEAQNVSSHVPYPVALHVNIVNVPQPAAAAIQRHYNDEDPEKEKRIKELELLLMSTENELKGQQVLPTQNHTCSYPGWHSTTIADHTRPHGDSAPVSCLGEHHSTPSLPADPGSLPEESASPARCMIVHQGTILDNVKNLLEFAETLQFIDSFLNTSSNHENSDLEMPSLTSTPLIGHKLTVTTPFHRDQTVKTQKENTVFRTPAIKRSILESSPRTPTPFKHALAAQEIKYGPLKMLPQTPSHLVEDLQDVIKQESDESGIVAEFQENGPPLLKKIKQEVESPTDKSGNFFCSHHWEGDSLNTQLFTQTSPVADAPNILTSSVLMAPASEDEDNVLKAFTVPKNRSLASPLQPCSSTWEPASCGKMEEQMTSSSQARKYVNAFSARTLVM
Summary of the method: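 In this HepG2 transient-transfection format, cis-regulated reporter mRNA is quantified 24 h post-dosing by RT-PCR with capillary electrophoresis, fitted bidirectionally to DMSO baseline.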

[8] = molecular target: Nuclear respiratory factor 1 (Homo sapiens) (UniProt Q16656); assay: ATG_NRF1_CIS: Attagene CIS-FACTORIAL HepG2 Assay for human Nuclear Respiratory Factor 1 (NRF1) Orphan Gene (AID 2282987); conditions: HepG2 NRF1 cis-element reporter, Attagene multiplex; actives raise or lower the signal
Sequence of Nuclear respiratory factor 1 (Homo sapiens) (Q16656 whole entry, looked up): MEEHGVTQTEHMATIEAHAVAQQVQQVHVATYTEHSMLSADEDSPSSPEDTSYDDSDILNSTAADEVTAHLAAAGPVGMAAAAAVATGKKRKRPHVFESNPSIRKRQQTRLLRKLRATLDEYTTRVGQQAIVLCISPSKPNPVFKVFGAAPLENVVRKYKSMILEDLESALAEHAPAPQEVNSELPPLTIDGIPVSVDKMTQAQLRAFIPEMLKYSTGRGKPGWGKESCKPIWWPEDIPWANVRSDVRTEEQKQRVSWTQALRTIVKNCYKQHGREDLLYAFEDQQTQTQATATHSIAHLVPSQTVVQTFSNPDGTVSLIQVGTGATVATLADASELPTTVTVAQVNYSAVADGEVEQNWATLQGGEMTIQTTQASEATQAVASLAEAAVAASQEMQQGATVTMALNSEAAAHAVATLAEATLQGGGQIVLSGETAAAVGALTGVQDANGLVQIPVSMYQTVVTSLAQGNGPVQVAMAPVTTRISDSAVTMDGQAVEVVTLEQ
Summary of the method: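 Using DMSO as baseline, gain- or loss-of-signal was fitted for reporter mRNA levels in HepG2 cells transiently transfected with cis-regulated reporter units. Samples were taken 24 h after dosing and read by RT-PCR with capillary electrophoresis.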

[9] = ATG_NFI_CIS: Attagene CIS-FACTORIAL HepG2 Assay for human Nuclear Factor I (NFI) (AID 2282989); conditions: HepG2 cis-regulatory reporter, NFI response element transcription; actives raise or lower the signal
Summary of the method: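 Reporter transcripts were measured by RT-PCR with fluorescent primer extension and capillary electrophoresis 24 h post-treatment. HepG2 cells carried transiently transfected cis-regulated reporter constructs reporting endogenous factor activity; gain or loss fitted against DMSO baseline.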

[10] = ATG_NF_kB_CIS: Attagene CIS-FACTORIAL HepG2 Assay for human Nuclear Factor Kappa B (NF-kB) (AID 2282991); conditions: HepG2 Attagene cis-factorial NF-kB reporter mRNA; actives raise or lower the signal
Summary of the method: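 Endpoint from a 52-component multiplexed HepG2 reporter panel: cis-regulated transcription units transiently transfected, 24 h dosing, reporter mRNA quantified by RT-PCR and capillary electrophoresis, scored as increase or decrease against DMSO.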

[11] = ATG_NRF2_ARE_CIS: Attagene CIS-FACTORIAL HepG2 Assay for human Nuclear Factor Erythroid 2 Related Factor 2 (NFR2) response to Antioxidant Response Elements (ARE) (AID 2282992); conditions: HepG2 Attagene ARE/NRF2 reporter, transcription factor activity; actives raise or lower the signal;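 as to AC50: reporter mRNA level measured by RT-PCR and capillary electrophoresis fluorescence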
Summary of the method: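 Cis-factorial assay: transfected HepG2 reporter library, 24 h dosing, mRNA readout via RT-PCR/CE; DMSO-referenced bidirectional analysis.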

[12] = ATG_Oct_MLP_CIS: Attagene CIS-FACTORIAL HepG2 Assay for human Octamer-Binding Transcription Factor (Oct) (AID 2282993); conditions: HepG2 Attagene cis-factorial Oct reporter, mRNA; actives raise or lower the signal
Summary of the method: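 Readout is reporter transcript level from RT-PCR with fluorescent primer extension and capillary electrophoresis, fitted in both directions against DMSO. Transfected HepG2 reporter units report endogenous factor activity after 24 h dosing.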

[13] = molecular target: Cellular tumor antigen p53 (Homo sapiens) (UniProt P04637); assay: ATG_p53_CIS: Attagene CIS-FACTORIAL HepG2 Assay for human p53 Transcription Factor (AID 2282994); conditions: HepG2 p53 cis-element reporter, Attagene mRNA; actives raise or lower the signal
Sequence of Cellular tumor antigen p53 (Homo sapiens) (P04637 whole entry, looked up): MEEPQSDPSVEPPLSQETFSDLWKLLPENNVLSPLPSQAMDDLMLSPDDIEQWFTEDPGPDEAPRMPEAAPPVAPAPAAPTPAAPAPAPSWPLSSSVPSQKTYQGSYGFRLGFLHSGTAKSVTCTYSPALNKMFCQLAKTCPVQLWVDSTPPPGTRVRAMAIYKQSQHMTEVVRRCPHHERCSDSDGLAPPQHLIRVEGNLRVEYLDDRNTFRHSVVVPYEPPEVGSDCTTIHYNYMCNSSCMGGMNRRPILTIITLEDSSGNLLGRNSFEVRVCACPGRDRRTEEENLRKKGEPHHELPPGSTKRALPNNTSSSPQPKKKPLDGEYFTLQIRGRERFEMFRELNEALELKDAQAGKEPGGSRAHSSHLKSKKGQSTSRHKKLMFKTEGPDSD
Summary of the method: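 Using HepG2 hepatoma cells carrying cis-acting multiplexed reporters, mRNA induction is detected after a 24 h exposure. Gain- and loss-of-signal responses are fitted relative to DMSO-treated cells.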

[14] = molecular target: Oxysterols receptor LXR-alpha (Homo sapiens) (UniProt Q13133); assay: ATG_LXRa_TRANS: Attagene TRANS-FACTORIAL HepG2 Assay for human Liver X Receptor alpha (LXRa) (AID 2282980; active = hit-call score of the fitted dose curve at least 0.9, where 1 is the maximum); conditions: HepG2 Attagene TRANS reporter, LXRa transactivation
Summary of the method: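 Read-out: reporter transcript levels by RT-PCR plus capillary electrophoresis, fluorescence intensity. Transiently transfected HepG2, exogenous NR-GAL4 chimera, GAL4-UAS reporters; 24 h compound exposure. Activity = increase over DMSO negative control.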

[15] = molecular target: Oxysterols receptor LXR-beta (Homo sapiens) (UniProt P55055); assay: ATG_LXRb_TRANS: Attagene TRANS-FACTORIAL HepG2 Assay for human Liver X Receptor beta (LXRb) (AID 2282981; active = hit-call score of the fitted dose curve at least 0.9, where 1 is the maximum); conditions: HepG2 Attagene TRANS GAL4-LXRb reporter, mRNA
Summary of the method: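 HepG2 cells transiently transfected with multiple reporter transcription units carrying chimeric NR-Gal4 proteins acting on GAL4-UAS reporters; compound exposure 24 h. Reporter mRNA quantified by RT-PCR, 6-FAM labelling, HpaI digestion and capillary electrophoresis; gain of signal versus DMSO.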

[16] = molecular target: Hepatocyte nuclear factor 4-alpha (Homo sapiens) (UniProt P41235); assay: ATG_HNF4a_TRANS: Attagene TRANS-FACTORIAL HepG2 Assay for human Hepatocyte Nuclear Factor 4 alpha (HNF4a) (AID 2282982; active = hit-call score of the fitted dose curve at least 0.9, where 1 is the maximum); conditions: HepG2 HNF4a transactivation reporter, mRNA readout
Sequence of Hepatocyte nuclear factor 4-alpha (Homo sapiens) (P41235 whole entry, looked up, the tested form may be a part): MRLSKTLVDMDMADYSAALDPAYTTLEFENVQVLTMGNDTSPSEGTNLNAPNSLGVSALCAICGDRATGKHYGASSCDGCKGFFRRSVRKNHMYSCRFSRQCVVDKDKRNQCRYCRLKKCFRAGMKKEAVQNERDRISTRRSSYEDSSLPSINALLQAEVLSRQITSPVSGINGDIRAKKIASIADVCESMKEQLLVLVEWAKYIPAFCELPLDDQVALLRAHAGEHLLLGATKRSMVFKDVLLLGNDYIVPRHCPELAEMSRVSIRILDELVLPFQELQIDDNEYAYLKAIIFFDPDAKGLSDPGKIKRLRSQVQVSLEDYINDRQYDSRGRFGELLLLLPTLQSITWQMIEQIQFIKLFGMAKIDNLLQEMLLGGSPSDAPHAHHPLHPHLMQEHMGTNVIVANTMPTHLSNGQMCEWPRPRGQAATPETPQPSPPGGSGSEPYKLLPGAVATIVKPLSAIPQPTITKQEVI
Summary of the method: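 HepG2 cells transiently transfected with multiplexed GAL4-UAS reporter units responsive to chimeric NR-GAL4 proteins; compound exposure 24 h. Reporter mRNA quantified by RT-PCR, 6-FAM labelling, HpaI digestion and capillary electrophoresis; gain of signal versus DMSO baseline.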

[17] = molecular target: Myc proto-oncogene protein (Homo sapiens) (UniProt P01106); assay: ATG_Myc_CIS: Attagene CIS-FACTORIAL HepG2 Assay for human Myelocytomatosis (Myc) Proto-Oncogene Transcription Factor (AID 2282990); conditions: HepG2, Attagene cis-reporter transcription factor activity; actives raise or lower the signal
Sequence of Myc proto-oncogene protein (Homo sapiens) (P01106 whole entry, looked up): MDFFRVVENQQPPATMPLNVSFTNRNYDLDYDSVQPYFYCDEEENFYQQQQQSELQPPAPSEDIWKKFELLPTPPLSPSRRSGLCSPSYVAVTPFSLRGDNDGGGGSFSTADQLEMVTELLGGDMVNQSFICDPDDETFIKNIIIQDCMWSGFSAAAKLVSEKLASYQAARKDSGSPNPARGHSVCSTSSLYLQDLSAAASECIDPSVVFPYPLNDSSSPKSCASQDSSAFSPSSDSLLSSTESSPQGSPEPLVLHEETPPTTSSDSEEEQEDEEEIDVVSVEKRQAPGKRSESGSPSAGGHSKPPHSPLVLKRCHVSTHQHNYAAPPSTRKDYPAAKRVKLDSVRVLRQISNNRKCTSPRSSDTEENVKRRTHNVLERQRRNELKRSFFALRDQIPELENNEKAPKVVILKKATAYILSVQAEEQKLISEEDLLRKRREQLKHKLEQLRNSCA
Summary of the method: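 DMSO-normalised, bidirectionally fitted reporter mRNA signal. HepG2 cells transfected with cis reporter constructs, treated 24 h; transcripts detected by RT-PCR, 6-FAM primer extension and CE.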

[18] = BSK_3C_TissueFactor: BioMAP Diversity Plus: 3C Assay for Tissue Factor Biomarker Activity (AID 2282997); conditions: BioMAP 3C HUVEC, tissue factor biomarker readout; actives raise or lower the signal
Summary of the method: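 Human vascular primary cells (umbilical vein endothelium) received test chemical; Tissue Factor was determined by ELISA at 24 h, and both gain and loss of signal versus DMSO were fitted.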

[19] = BSK_3C_uPAR: BioMAP Diversity Plus: 3C Assay for Urokinase-type plasminogen activator receptor (uPAR) Biomarker Activity (AID 2282998); conditions: BioMAP 3C HUVEC, uPAR biomarker ELISA; actives raise or lower the signal
Summary of the method: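 Cell-surface uPAR on HUVEC (3C system) read by ELISA at 24 h post-treatment, with DMSO as baseline and fitting in both directions. Parallel cultures stained with SRB to flag overt cytotoxicity.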

[20] = BSK_3C_VCAM1: BioMAP Diversity Plus: 3C Assay for Vascular cell adhesion molecule 1 (VCAM1) Biomarker Activity (AID 2282999); conditions: BioMAP 3C HUVEC, VCAM1 ELISA, cytokine-stimulated; actives raise or lower the signal
Summary of the method: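 Human umbilical vein endothelial cells were dosed with compound for 24 h, after which cell-surface VCAM-1 was quantified by ELISA. Bidirectional curve fitting used DMSO as negative control and activity baseline.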

Measured: AC50

CCCCCCCC/C=C\CCCCCCCC(=O)OCC(O)CO (stereo unspecified)
active: [11] 68.4 µM
not listed: [14] | [15] | [16] | [17] | [18] | [19] | [20]
inactive: all other assays above

COCCOCCC[Si](C)(O[Si](C)(C)C)O[Si](C)(C)C
active: [7] 19 µM | [11] 1.64 µM | [12] 3.74 µM
not listed: [1] | [18] | [19] | [20]
inactive: all other assays above

O=C(c1ccccc1)c1ccc(O)cc1O
active: [11] 66.8 µM
not listed: [1]
inactive: all other assays above

CCOC(=O)C1CC(=O)C(=C(O)C2CC2)C(=O)C1 (stereo unspecified)
inactive: [1] | [3] | [15] | [4] | [7] | [8] | [9] | [17] | [10] | [12] | [13]

CCCCCCCCCCCCCCCCC
not listed: [2] | [6] | [11] | [18] | [19] | [20]
inactive: all other assays above

O=S(=O)(OCC(F)(F)F)C(F)(F)C(F)(F)C(F)(F)C(F)(F)F
inactive: [1] | [2] | [3] | [14] | [16] | [4] | [5] | [7] | [8] | [9] | [17] | [12] | [18] | [19] | [20]
active: [6] 65.2 µM | [10] 62.7 µM | [13] 89.1 µM | [19] 38.5 µM

O=C(O)CCC(F)(F)C(F)(F)C(F)(F)F
not listed: [2] | [11]
inactive: all other assays above

CSc1ccc(O)cc1C
inactive: [1] | [2] | [3] | [7] | [8] | [9] | [10] | [12] | [13]

C=C(C)CCCC
not listed: [4] | [6] | [15] | [16] | [17] | [18] | [19] | [20]
inactive: all other assays above

Reference: PubChem BioAssay (EPA / NIEHS)
